Source: PubChem (Broad Institute)
This excerpt belongs to a sample that is enriched for hits.
U2OS ROS induce: ROS inducers in U2OS cancer cells, primary screen, cell-based, H2DCF-DA fluorescence. U2OS ROS induction. ROS induction (% of piperlongumine), % at 10 µM. 46,000 tested, 2% active. AID 624156, 2012; in the data active means ROS induction above about 79%, passing the limit was not always enough;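 further: 0% = DMSO vehicle median and 100% = reference compound median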
Numbers without * were called inactive.

SMILES	U2OS ROS induce
c1ccc2sc(NC3=NCN(C4CCCCCC4)CN3)nc2c1	100*
CC1(C)Cc2c(ccc3ccccc23)C(=NCCC(=O)O)N1	-5
CCc1ccc(N(CC)C(=O)c2cn(CC)c(=O)c3cc(OC)c(OC)cc23)cc1	-6
COc1ccc(CCN2C(=O)[C@@]3(Cc4ccccc42)c2ccccc2C(=O)N(C2CCCCC2)[C@H]3c2ccc(CO)cc2)cc1	2
Cc1ccc(S(=O)(=O)Nc2ccc3c(c2)CC(=O)N([C@@H](C)CO)C[C@@H](C)[C@@H](CN(C)S(=O)(=O)c2cccs2)O3)cc1	0
Cc1cc(C)c(S(=O)(=O)N(CC#N)CC#N)c(C)c1	-9
C[C@H](CO)N1C[C@H](C)[C@@H](CN(C)Cc2ccc(Oc3ccccc3)cc2)Oc2c(NC(=O)c3ccc(-c4nccs4)cc3)cccc2C1=O	120*
Cc1ccccc1NC(=O)CCC(=O)OC1CCC(C(C)(C)C)CC1 (stereo not given)	-8
C[C@@H]1CN([C@H](C)CO)C(=O)Cc2cc(NC(=O)Nc3ccccc3)ccc2O[C@@H]1CN(C)Cc1ccc(C(=O)Nc2ccccc2N)cc1	102*
CCOC(=O)c1cnc2c(Cl)c(Cl)ccc2c1N(C)Cc1ccccc1	9
O=C(O)CCC(=O)N1N=C(c2c(-c3ccccc3)c3cc(Cl)ccc3[nH]c2=O)CC1c1ccccn1 (stereo not given)	-4
COc1ccc2c(c1)N(C)/C(=C1/OC(=S)N(C)C1=O)S2	-4
COc1ccc(CCNC(=O)Cc2c(SC)c3ccccc3n2Cc2ccccc2)cc1OC	31
CC(=O)Nc1ccc(NC(=O)CCSc2ccccc2)cc1	-2
CCCn1c2ccccc2c2nnc(SCCCC(=O)c3ccc4c(c3)OCCO4)nc21	142*
O=C1CCS(=O)(=O)c2ccccc2N1Cc1ccccc1	-7
C=CCNC(=O)[C@H]1[C@@H]2C(=O)O[C@@H](c3ccccc3)[C@@H](c3ccccc3)N2[C@@H](c2ccc(OCCO)cc2)[C@]12C(=O)Nc1ccc(C#CC3=CCCCC3)cc12	43
O=C1Nc2ccccc2C1(O)C/C(=N/O)c1ccco1 (stereo not given)	-22
Cc1ccc(-c2cn3c4ccccc4nc3n2CCN2CCOCC2)cc1	36
CC(C)(C)c1nc(-c2ccc(-c3ccon3)s2)no1	-6
CCC(Sc1nc(Nc2ccc(F)cc2)c2ccccc2n1)C(=O)Nc1ccc2c(c1)OCO2 (stereo not given)	118*
CC1=C(C(=O)Nc2cccc(Cl)c2C)C(c2ccc(F)cc2)NC(=S)N1 (stereo not given)	2
C=CCN1C(=O)C2C3C=CC(C3)C2C1=O (stereo not given)	-1
c1ccc(C2=Nc3ccccc3N=C(c3ccccc3)C2)cc1	1
NC(=O)c1c(-c2ccc(Cl)cc2)csc1NC(=O)CCCc1ccccc1	26
SMILES	U2OS ROS induce
COc1ccc(-c2cc(C)nc(SCC(=O)c3cccc([N+](=O)[O-])c3)n2)cc1	92*
O=C(CSc1ccc(Cl)cc1)N1CCc2c([nH]c3ccccc23)C1C(F)(F)F (stereo not given)	1
CC(CNC(=S)Nc1cccc(Cl)c1)CSc1ccc(Cl)cc1 (stereo not given)	4
C[C@H](CO)N1C[C@H](C)[C@H](CN(C)S(=O)(=O)c2ccccc2)Oc2ccc(NC(=O)Cc3cn(C)c4ccccc34)cc2CC1=O	-3
CCNC(=O)C1CCCN(c2nnc(N3CCCC3=O)s2)C1 (stereo not given)	-9
O=C1/C(=C/c2ccc3ccccc3c2)COc2ccccc21	103*
CN(/N=C/c1ccccc1)C1=NS(=O)(=O)c2ccccc21	96*
Cc1[nH]n(-c2ccccc2)c(=O)c1Cc1c(Cl)cccc1Cl	-3
C[C@H](CO)N1C[C@H](C)[C@@H](CN(C)Cc2ccncc2)Oc2c(NC(=O)CCCCCC(=O)Nc3ccccc3N)cccc2C1=O	5
COc1ccccc1OCC(=O)Nc1cccc(-c2nnc(-c3ccccc3)o2)c1	-2
Cc1cc(C)c(C2C(C#N)=C(N)Oc3n[nH]c(C)c32)cc1COc1ccccc1Cl (stereo not given)	22
Cc1ccc(COc2ccc(/C=C3/C(=N)N4C=CSC4=NC3=O)cc2Br)cc1	-4
C[C@@H]1CCCCO[C@@H](CN(C)C(=O)C2CCCCC2)[C@@H](C)CN([C@H](C)CO)C(=O)c2cc(NC(=O)Nc3cccc4ccccc34)ccc2O1	102*
C[C@@H]1CCCCO[C@H](CN(C)C(=O)Nc2cccc3ccccc23)[C@@H](C)CN([C@H](C)CO)C(=O)c2cc(NS(=O)(=O)c3ccc(Cl)cc3)ccc2O1	89*
COc1ccc(CN(C)C[C@H]2OCCCC[C@@H](C)Oc3ccc(NS(=O)(=O)c4ccc(F)cc4)cc3C(=O)N([C@H](C)CO)C[C@@H]2C)cc1	27
COc1ccc2c(c1)SC1=NC(c3ccccc3)(C(F)(F)F)NC(=O)N12 (stereo not given)	-18
C=C1C(=O)O[C@H]2[C@H]1[C@@H](OC(=O)C(C)(O)CCl)C(OC(C)=O)/C(C(=O)OC)=C\CC[C@@]1(C)O[C@H]21 (stereo not given in full)	69
O=C(Nc1ccccc1N1CCOCC1)c1ccccc1	-9
C[C@@H]1CCCCO[C@@H](CN(C)S(=O)(=O)c2ccccc2)[C@@H](C)CN([C@H](C)CO)C(=O)c2cc(NS(=O)(=O)c3ccc(Cl)cc3)ccc2O1	113*
Cc1noc(C)c1S(=O)(=O)Nc1ccc2c(c1)C(=O)N([C@H](C)CO)C[C@@H](C)[C@@H](CN(C)Cc1ccc(Cl)c(Cl)c1)O2	101*
O=C(NC1Cc2ccccc2C1)c1ccc(Oc2cc(Cl)cc(Cl)c2)o1	15
Cc1cc(C(F)(F)F)nc(SCC(=O)c2cccc([N+](=O)[O-])c2)n1	-10
COc1cc(NC(=O)Cn2nnc(-c3ccccc3Cl)n2)cc(OC)c1OC	1
CCOC(=O)CSc1nc(N)c2c3c(sc2n1)COC(C)(C)C3	18
O=C(CSC(=S)N1CCOCC1)Nc1nc(-c2c[nH]c3ccccc23)cs1	23
SMILES	U2OS ROS induce
Cc1cc(/C=C2/SC(=O)N(c3ccccc3)C2=O)c(C)n1-c1cccnc1	46
Cc1ccc(-c2nn(CCC(=O)N3CCCC3)c(=O)c3ccccc23)cc1	13
O=C(c1ccc2c(c1)sc1nc(-c3ccccc3)cn12)N1CCCCC1	20
CCOC(=O)c1sc(-c2ccccc2)nc1OCc1c(Cl)cccc1Cl	7
C[C@H](CO)N1C[C@H](C)[C@@H](CN(C)C(=O)Nc2ccc3c(c2)OCO3)Oc2ccc(NC(=O)Nc3cccc4ccccc34)cc2C1=O	-9
C[C@H]1CN([C@@H](C)CO)C(=O)Cc2cc(NS(=O)(=O)c3cn(C)cn3)ccc2O[C@H]1CN(C)Cc1ccccc1	-5
COc1cccc(C(=O)N2CCCCCC2)c1	-9
CNc1sc(S(C)(=O)=O)nc1S(=O)(=O)c1ccc(C)cc1	0
[N-]=[N+]=NCc1ccccc1C[C@]1(C(=O)N2CCCCC2)N=C(c2ccc(OCCCO)cc2)O[C@H]1c1ccccc1	155*
